# From PubChem
# G9a block: inhibitors of human histone lysine methyltransferase G9a. Q96KQ7. G9a H3K9 monomethylation, AlphaScreen, 2 h. Potency, µM (series often up to 102 µM), for inactives: at the highest dose activity, negative = inhibition, usual class: inhibitors. actives 8.8% (n = 350,000). AID 504332; further: on the % scale 0 is the no-effect control and ±100 the full control effect; nearly all actives have a fitted effect of over 75% in size
#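 Methyltransferase reactions run at room temperature for 2 h (20 nM enzyme, 500 nM biotin-H3K9 peptide, 20 uM SAM) after a 15 min compound preincubation; product detected by AlphaScreen beads and anti-H3K9me1 antibody.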
# L3MBTL1 inh: inhibitors of human L3MBTL1; AlphaScreen L3MBTL1–H3K9me1 peptide binding; actives 0.66% (n = 230,000); Potency, µM (series often up to 57.1 µM), without a hit: at the highest dose activity, negative = inhibition, usual class: inhibitors; further: on the % scale 0 is the no-effect control and ±100 the full control effect; nearly all actives have a fitted effect of over 60% in size
#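 AlphaScreen proximity signal between nickel-chelate acceptor and streptavidin donor beads (final 10 ug/mL) reports binding of 50 nM L3MBTL1 to 75 nM biotin-H3 K9me1 peptide; complex incubated with compounds 30 min at room temperature; cefsulodin titration as control.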
# JMJD2A Tudor: JMJD2A Tudor domain (human) inhibition. O75164. AlphaScreen JMJD2A-Tudor / H3K4me3 peptide binding. Potency, µM (titrated, usually from 114 µM), for inactives: at the top dose activity change, negative = inhibition, most hits filed as inhibitors. actives 4.4% (n = 390,000); further: on the % scale 0 is the no-effect control and ±100 the full control effect; nearly all actives have a fitted effect of over 50% in size
# HP1b chromo inh: HP1-beta chromodomain-methylated histone interaction inhibition; P83916; AlphaScreen HP1-beta / biotin-H3K9me3 peptide binding; Potency, µM (series often up to 114 µM), for inactives: at the top dose activity change, negative = inhibition, actives largely listed as inhibitors; actives 0.56% (n = 390,000); AID 540317; further: nearly all actives have a fitted effect of over 70% in size
#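 Compound inhibition of the preformed complex between 50 nM HP1-beta and 50 nM biotinylated H3K9me3 peptide was read by AlphaScreen. Buffer was PBS pH 7.4 with 0.01% Tween-20. Incubations ran 30 min at room temperature, with 10 ug/mL donor/acceptor beads.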
# BAZ2B block: blocks human BAZ2B | AlphaScreen BAZ2B-H3K14Ac peptide displacement | Potency, µM (top dose mostly 114 µM), without a hit: top-dose activity change, negative = inhibition, hits mostly inhibitors | actives 4.4% (n = 360,000); further: on the % scale 0 is the no-effect control and ±100 the full control effect; nearly all actives have a fitted effect of over 60% in size
#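 BAZ2B (50 nM) with biotin-H3(5-23)K14Ac peptide (50 nM) in PBS pH 7.4, 0.01% Tween-20, preformed 30 min, then compound 30 min at room temperature; top concentration 110uM. AlphaScreen streptavidin donor/nickel chelate acceptor beads (10 ug/mL final), 20 min dark, signal read.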
# Sfp PPTase inh: blocks B. subtilis Sfp PPTase activity; Q9F4F7; Potency, µM, inactives show largest response in the series, negative = inhibition, hits mostly inhibitors; Biochemical Sfp PPTase activity, qHTS; actives 3.5% (n = 310,000);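 further: the enzyme is Sfp with the accession as filed and its product quenches rhodamine fluorescence; 0% = enzyme reaction without inhibitor and -100% = no enzyme wells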
#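 Compounds were incubated with enzyme (final 15 nM) for 15 min at room temperature before substrate addition started the reaction. Fluorescence at 525 nm excitation, 598 nm emission was recorded immediately and after 30 minutes.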
# * marks the source's active call; other numbers are inactive results; ? = inconclusive; nt = no result given; [ ] = dose if it differs, or a comment. An excerpt weighted towards active compounds, which were near 12% of everything screened. The call rests on the fitted dose curve; in most records, active means well fitted curve in the direction sought with a large enough effect; inconclusive means small, poorly fitted or top-dose-only effect, or another doubt; inactive means no such curve, though single readings can be large; an effect the other way counts as inactive or inconclusive. Potency means the concentration at half of the fitted maximal effect.
SMILES,G9a block,L3MBTL1 inh,JMJD2A Tudor,HP1b chromo inh,BAZ2B block,Sfp PPTase inh
Cc1onc(-c2ccccc2)c1C(=O)NC(=S)NNC(=O)c1ccc(O)cc1O,?,-21.4%,79.4µM*,-15.3%,22.4µM*,23.1%
CC(C)(C)OC(=O)NS(=O)(=O)Nc1ccccc1Br,nt,nt,35.5µM*,-5.5%,nt,0.5%
Cc1ccc(-c2nc(S(=O)(=O)c3ccc(Cl)cc3)c(N3CCCCC3)o2)cc1,2.82µM*,nt,-33.7%,?,?,nt
COCC(=O)Nc1nc2ccccc2s1,10.3%[59 µM],nt,4.0%,44.9%,-27.7%,11.9%
CCc1cccc(NC(=O)CCS(=O)(=O)c2cc3c4c(c2)CCN4C(=O)CC3)c1,?,nt,-16.6%,-4.5%,-2.4%,nt
O=C(Cc1ccccc1[N+](=O)[O-])NCc1ccco1,?,nt,-23.5%,1.2%,18.8%,50.1µM*
O=P(c1ccccc1)(c1ccccc1)c1nc(-c2ccc(Cl)cc2)oc1N1CCOCC1,?,-7.2%,?,-29.6%,44.7µM*,?
C[C@@H](C(=O)NCc1cccc2ccccc12)[C@H]1C[C@]1(C)[C@H](NC(=O)OCc1ccccc1)c1ccccc1,nt,nt,nt,nt,nt,30.2%
CCOC(=O)N1CCC(NCCNC(=O)c2ccc(Cl)cc2)CC1,6.31µM*,7.1%,2.82µM*,-38.4%,?,-14.0%
Cc1cccc(N2CCN(C(=O)c3cc4c(=O)n(C)c5ccccc5c4s3)CC2)c1C,3.7%[59 µM],nt,3.7%,33.0%,nt,nt
CCn1c(SCC(=O)c2cc(C)n(CC3CCCO3)c2C)nc2ccccc21 (stereo not given),17.8µM*,-19.0%,?,-19.9%,?,-11.7%
CCOc1ccc(/C=C(\C#N)C(=O)Nc2sc3c(c2C(=O)OC)C(C(=O)OC)CC3)cc1OC (stereo not given),1.41µM*,nt,56.2µM*,?,50.1µM*,nt
CS(=O)(=O)N(CC(=O)N1CCN(c2ccccc2)CC1)C1CCCCC1,14.4%[59 µM],1.5%,50.1µM*,-15.2%,7.8%,17.5%
Cn1c2ccccc2c(=O)c2c(=O)n(-c3ccccc3)c(-c3ccc(C(C)(C)C)cc3)nc21,-6.3%,-2.2%,-30.7%,36.1%,-22.4%,-22.8%
CCCCCSc1nc2sc3c(c2c(=O)n1-c1ccc(OC)cc1)CCN(C(C)=O)C3,11.2µM*,nt,?,-17.8%,-37.8%,nt
Cc1nc2ccccc2c2c(N)c3ccccc3n12,17.8µM*,nt,?,?,?,-1.2%
CC1(C)CC(=O)C2=C(C1)c1c(ccc3ccccc13)NC2c1ccco1 (stereo not given),50.1µM*,nt,?,4.8%,?,-23.8%
COCCn1c(=O)c(-c2ccc(Cl)cc2)nc2cnc(Oc3cccc(Cl)c3)nc21,3.0%[0.501 µM],nt,nt,nt,nt,?
Cc1onc(-c2ccccc2)c1C(=O)N/N=C/c1c[nH]c2ccccc12,-28.1%,-9.7%,?,44.7µM*,?,-8.8%
Cc1ccccc1C(=O)Nc1ccccc1C(=O)OCc1cc(=O)n2ccsc2n1,20.2%[59 µM],nt,-15.6%,33.3%,0.7%,nt
COc1ccc(Nc2nc(N)nc(CCl)n2)cc1,1.5%,1.3%,-28.8%,nt,-15.2%,14.7%
CCOC(=O)N1CCN(S(=O)(=O)c2ccc(C(=O)NNc3nc4cc(C)cc(C)c4s3)cc2)CC1,50.1µM*,?,?,-11.7%,?,-1.2%
COc1ccc(NC(=O)c2cc(S(=O)(=O)N3CCCCCC3)cn2C)cc1Cl,4.4%[59 µM],nt,-8.9%,17.8%[57 µM],1.1%,nt
COc1cccc(N2CC(C(=O)Nc3nnc(SCC(=O)N4CCOCC4)s3)CC2=O)c1 (stereo not given),-9.6%,nt,-14.0%,22.7%,0.7%,-20.5%
CC[N+]1=C(C)C(C)(C)c2cc(C)ccc21,?,nt,-3.7%[11.4 µM],-2.4%,44.7µM*,-11.8%
CC(C)NC(=O)C(=O)NCCc1ccc(Cl)cc1,1.12µM*,nt,-19.7%,7.8%,7.5%,1.8%
CC(=O)N1CCN(S(=O)(=O)c2cccc(C(=O)Nc3ccc(OC(F)F)cc3)c2)CC1,34.3%,nt,-6.9%,22.4%,-1.7%,-3.7%
